Source: PubChem BioAssay AID624094 (National Center for Advancing Translational Sciences (NCATS), 2012)
Results filed as inconclusive are left out. The source made the active and inactive calls. The call rests on the fitted dose curve; in most records, active means well fitted inhibition curve with a large enough effect; inconclusive means small, poorly fitted or top-dose-only effect; inactive means flat fitted curve, though single readings scatter.

biological target: Dual specificity protein kinase CLK4 (Homo sapiens) (UniProt Q9HAZ1); test: Confirmation Assay for Inhibitors of Clk4 (Kinase-Glo Assay): KU probe; conditions: recombinant Clk4, Kinase-Glo ATP luminescence; series mostly up to 76.9 µM; activity, negative = inhibition: at the top concentration
Outline: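 RS repeat peptide (100 uM) and ATP (1 uM) phosphorylated by 25 nM Clk4 (final) in Tris pH 7.5 with MgCl2, EGTA, DTT and Triton X-100. After 4.5 h at room temperature, remaining ATP read as Kinase-Glo luminescence.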

Chain of Dual specificity protein kinase CLK4 (Homo sapiens) (Q9HAZ1 whole entry, looked up): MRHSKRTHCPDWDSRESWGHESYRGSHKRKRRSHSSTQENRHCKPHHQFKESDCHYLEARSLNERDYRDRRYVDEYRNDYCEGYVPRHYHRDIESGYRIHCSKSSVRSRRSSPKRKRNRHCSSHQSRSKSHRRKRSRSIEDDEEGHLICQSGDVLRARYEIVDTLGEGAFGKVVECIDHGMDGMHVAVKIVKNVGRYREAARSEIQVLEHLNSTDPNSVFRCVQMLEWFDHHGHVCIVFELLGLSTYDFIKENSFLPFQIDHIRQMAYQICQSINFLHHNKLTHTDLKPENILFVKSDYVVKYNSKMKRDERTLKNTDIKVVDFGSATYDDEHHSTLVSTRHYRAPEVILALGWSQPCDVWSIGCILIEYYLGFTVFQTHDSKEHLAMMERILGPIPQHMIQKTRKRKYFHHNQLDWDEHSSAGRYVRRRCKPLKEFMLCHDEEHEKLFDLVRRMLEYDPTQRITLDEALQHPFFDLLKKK

activity, negative = inhibition, inactive:
COc1ccc(CNc2ccnc(-c3ccc(N(C)C)cc3)n2)cc1 -2.14%
CN(C)c1ccc(-c2nccc(NCc3ccccc3)n2)cc1 -7.91%
COc1ccc(CNc2ccnc(-c3c(C)noc3C)n2)cc1 -2.38%
Cc1ccc(CNc2ccnc(-c3ccc(N(C)C)cc3)n2)cc1 3.14%
CN(C)c1ccc(-c2ncccn2)cc1 -17.6%

Potency, active:
c1ccc(CNc2ccnc(-c3ccc4c(c3)OCO4)n2)cc1 23200 nM
Fc1ccc(CNc2ccnc(-c3ccc4c(c3)OCO4)n2)cc1Br 13000 nM
CCNC(=O)c1ccc(-c2ccc3ncnc(NCC4CCCO4)c3c2)o1 (stereo not drawn) 328 nM
O=C(O)c1ccc(-c2ccc3ncnc(N4CCOCC4)c3c2)o1 582 nM
Clc1cc(Cl)cc(CNc2cc(-c3ccc4c(c3)OCO4)ncn2)c1 1640 nM
Cc1c(-c2ccnc(Nc3cc(Br)cc(C(F)(F)F)c3)n2)sc(=O)n1C 51.9 nM
CC(C)(C)CNc1ncnc2ccc(-c3ccc4c(c3)OCO4)cc12 65.4 nM
COc1cccc(-c2nccc(NCc3ccc(Cl)cc3)n2)c1 13000 nM
COc1cccc(-c2ccnc(NCc3ccc(Cl)cc3)n2)c1 5820 nM
FC(F)(F)c1cccc(Nc2nccc(-c3ccc4c(c3)OCO4)n2)c1 65.4 nM
Clc1cc(CNc2ccnc(-c3ccc4c(c3)OCO4)n2)ccn1 3680 nM
CN(CC1CCCCO1)c1ncnc2ccc(-c3ccc4c(c3)OCO4)cc12 (stereo not drawn) 46.3 nM
Brc1cncc(CNc2ccnc(-c3ccc4c(c3)OCO4)n2)c1 8230 nM
Brc1cc(Br)cc(CNc2ccnc(-c3ccc4c(c3)OCO4)n2)c1 5820 nM
FC(F)(F)c1cc(Br)cc(Nc2nccc(-c3ccc4c(c3)OCO4)n2)c1 130 nM
O=c1cnc2cnc(Nc3ccccc3)nc2n1CCc1ccccc1 184 nM
COc1ccc(CNc2ccnc(-c3cccc(OC)c3)n2)cc1 23200 nM
COc1ccc(-c2ccnc(NCc3ccc(Cl)cc3)n2)cc1 184 nM
Clc1ccc(Nc2nccc(-c3ccc4c(c3)OCO4)n2)cc1 368 nM
COc1ccc(CNc2ccnc(-c3cccc(C#N)c3)n2)cc1 9230 nM
c1cncc(CNc2ccnc(-c3ccc4[nH]ncc4c3)n2)c1 146 nM
c1cncc(CNc2nccc(-c3ccc4[nH]ncc4c3)n2)c1 26 nM
COc1ccc(-c2nccc(NCc3ccc(Cl)c(Cl)c3)n2)cc1 11600 nM
